Screening results as filed in PubChem.
ELG1 genotoxic = qHTS screen for small molecules that induce genotoxicity in human embryonic kidney (HEK293T) cells expressing luciferase-tagged ELG1 | Potency, µM (top dose mostly 46 µM), without a hit: at the highest dose activity change, positive = activation, hits mostly activators | 1.3% of 330,000 active | HEK293T ELG1-luciferase reporter, luminescence, 16 h | AID 504466, 2011; also: % of control where 0% means no effect; nearly all actives have a fitted effect of over 60% in size
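HEK293T cells expressing luciferase-tagged ELG1 were exposed to compound or DMSO vehicle for 16 hr at 37 °C and 5% CO2. Luciferase activity was then measured with ONE-Glo after 30 min at room temperature.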
SMN2 splice enh = qHTS Assay for Enhancers of SMN2 Splice Variant Expression | HEK293 SMN2-luciferase splicing reporter, luminescence, 30-36 h | AID 1458, 2008 | 2.8% of 210,000 active | Potency, µM (doses to about 46.1 µM), for inactives: at the highest dose activity change, positive = activation, usual class: activators; also: % of control where 0% means no effect; nearly all actives have a fitted effect of over 55% in size
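HEK293 cells carry an SMN2 minigene-luciferase reporter in which exon 7 inclusion puts luciferase in frame. Cells were seeded at 2000 cells/well, attached for 10-12 hours, then exposed to compounds for 30-36 hours at 37C before ONE-Glo luminescence.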
KinaseGlo FLuc = Counterscreen for Luciferase (Kinase-Glo TM) Inhibition. Kinase-Glo luciferase, ATP luminescence, 8 min. AID 1379, 2008. 0.28% of 200,000 active. Potency, µM (doses to about 38.3 µM), for the others: top-dose activity change, negative = inhibition, actives largely listed as inhibitors; also: % is scaled to controls: 0 for no effect and ±100 for the full control effect; nearly all actives have a fitted effect of over 60% in size
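Compound is pinned into ATP-containing buffer (10 uM ATP, imidazole pH 7.2, 7 mM MgCl2). Kinase-Glo luciferase reagent is then added. Light output is recorded following an 8-min room-temperature incubation.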
NPC1 promoter act = qHTS Assay for NPC1 Promoter Activators; Potency, µM (highest dose often 9.22 µM), for inactives: at the top dose activation, most hits filed as activators; AID 485313, 2010; 2.4% of 320,000 active; Huh7 NPC1 promoter luciferase reporter, 24 h; also: % of control where 0% means no effect; nearly all actives have a fitted effect of over 60% in size
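Cells: Huh7 expressing luciferase under the NPC1 promoter, 1500/well. Seeded 2 h, compound added, incubated 24 h at 37 °C. Luciferase reagent, 10 min ambient, then luminescence.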
Rab9 prom act = qHTS Assay for Rab9 Promoter Activators. AID 485297, 2010. Potency, µM (highest dose often 9.22 µM), for inactives: at the top dose activation, negative = inhibition, hits mostly activators. 2.8% of 320,000 active. Huh7 Rab9 promoter-luciferase reporter, luminescence, 24 h; also: % of control where 0% means no effect; nearly all actives have a fitted effect of over 60% in size
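Luciferase signal after 10 min detection reagent at ambient indicates Rab9 promoter upregulation; stably transfected Huh7 cells were treated 24 h with compound in DMSO at 37 °C, 5% CO2.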
FLuc modulator = qHTS profiling assay for firefly luciferase inhibitor/activator using purifed enzyme and Km concentrations of substrates (counterscreen for miR-21 project); 6.9% of 360,000 active; Potency, µM (titrated, usually from 57.5 µM), for inactives: at the top dose activity change, negative = inhibition, usual class: inhibitors; purified FLuc, Km substrates, luminescence inhibition; AID 588342, 2011; Luciferin 4-monooxygenase (Photinus pyralis), P08659;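 also: plate controls were vehicle for no effect and reference inhibitor for full effect; nearly all actives have a fitted effect of over 55% in size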
Target sequence (P08659 whole entry, looked up): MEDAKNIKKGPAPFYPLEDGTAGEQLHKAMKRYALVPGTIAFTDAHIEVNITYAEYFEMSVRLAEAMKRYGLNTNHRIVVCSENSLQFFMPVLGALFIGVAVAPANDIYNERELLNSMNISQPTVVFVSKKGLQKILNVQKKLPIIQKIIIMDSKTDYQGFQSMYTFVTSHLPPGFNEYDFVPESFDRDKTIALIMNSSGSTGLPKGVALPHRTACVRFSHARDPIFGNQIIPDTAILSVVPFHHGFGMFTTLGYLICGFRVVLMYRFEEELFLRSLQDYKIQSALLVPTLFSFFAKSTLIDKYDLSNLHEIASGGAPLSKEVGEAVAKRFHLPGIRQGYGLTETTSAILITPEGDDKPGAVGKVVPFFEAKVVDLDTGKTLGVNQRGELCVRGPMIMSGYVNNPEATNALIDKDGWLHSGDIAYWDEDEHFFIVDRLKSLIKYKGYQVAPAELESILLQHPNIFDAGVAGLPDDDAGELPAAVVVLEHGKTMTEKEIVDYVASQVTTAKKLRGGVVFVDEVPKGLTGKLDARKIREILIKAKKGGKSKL
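Purified P. pyralis luciferase, 10 nM final, with Km-level 10 uM D-luciferin and 10 uM ATP in 50 mM Tris acetate pH 7.5, 10 mM Mg acetate, 0.01% Tween-20, 0.05% BSA; 6-point qHTS titration about 60 µM downward; luminescence read.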
* marks the source's active call; other numbers are inactive results; ? = inconclusive; / = not tested or not shown; [ ] = remark or other dose. Most compounds without a hit are left out; they make up all but 7.3% or so of the library. Calls follow the shape of the dose curve; as a rule, active = well fitted curve in the direction sought with a large enough effect; inconclusive = small, poorly fitted or top-dose-only effect, or another doubt; inactive = no such curve, though single readings can be large; an effect the other way counts as inactive or inconclusive. Potency is read from the fitted curve at half-maximal effect.

SMILES	ELG1 genotoxic	SMN2 splice enh	KinaseGlo FLuc	NPC1 promoter act	Rab9 prom act	FLuc modulator
CN(C)c1ccc(/C=N\NC(=O)c2ccc(Cn3cc(Cl)cn3)cc2)cc1	-3.2%	-12.5%	-1.0%	-0.3%	2.4%	12µM*
COC(=O)CCS(=O)(=O)c1nc(-c2ccccc2)cc(C(F)(F)F)n1	-21.9%	12.6µM*	-2.8%	-16.4%	-16.2%	1.2%
COc1ccc(S(=O)(=O)NNC(=S)NCCc2ccccc2)c(OC)c1	9.8%	/	/	-4.2%	0.2%[1.84 µM]	3.0%
Nc1nonc1C(=O)N/N=C/c1ccc(-c2cccc(C(=O)O)c2)o1	1.3%	19.4%	2.6%	0.3%	18.7%	16.9µM*
CCN(CC)c1ccc(/C=N/Nc2nc3ccccc3[nH]2)c(O)c1	?	-72.9%	13.9%	-30.0%	-28.0%	7.57µM*
O=C1c2ccccc2CCC1C(O)c1ccccn1 (stereo unspecified)	-2.5%	/	/	6.4%	9.6%	15.1µM*
Cc1ccc(C)n1-c1ccc2c(c1)COC2=O	?	38.2%	-2.3%	-6.0%	-2.1%	-0.5%
CCOc1ccc(C(=O)N2CCCC(c3nc(-c4cccs4)no3)C2)cc1 (stereo unspecified)	6.1%	/	/	1.0%	3.5%	21.3µM*
O=C(CCS(=O)(=O)Cc1ccccc1F)N1CCc2ccccc2C1	3.2%	-2.5%	-1.5%	2.0%	-8.8%	-0.2%
NNC(=O)c1ccc(Cn2cc(Br)cn2)cc1	-1.4%	-7.3%	-1.4%	-2.3%	0.6%	1.1%
COC(=O)c1ccc(CSc2nnc3c(n2)[nH]c2ccccc23)cc1	0.6%	/	/	-1.8%	-3.7%	-1.1%
Cc1cccc(N=Nc2c(O)[nH]c3ccc(Br)cc23)c1	?	/	/	?	23.0%	15.1µM*
CC(C)c1ccc(NC(=S)NCc2cccs2)cc1	?	17.4%	-2.4%	23.6%	20.2%	15.1µM*
N#Cc1c(/N=C/c2ccco2)sc2c1CCCCC2	?	-9.5%	?	0.794µM*	3.55µM*	0.169µM*
Cc1cc([N+](=O)[O-])ccc1NC(=O)c1cc2ccccc2o1	-3.9%	/	/	?	2.51µM*	?
COc1ccc(/C=C2\SC(=S)N(CCC(=O)Nc3ccc(C(=O)O)cc3)C2=O)cc1OC	-0.9%	/	/	3.2%	0.0%	?
CC(C)OC(=O)NCCOC(=O)Nc1cccc(Cl)c1	-2.6%	-33.7%	0.3%	-6.2%	6.7%	-5.2%
COCCn1ccc2c(OCC(=O)Nc3ccccc3OC)cccc2c1=O	-4.3%	/	/	-6.4%	-0.4%	-9.4%
COC(=O)c1ccc2c(c1O)C(=O)c1ccccc1C2=O	?	-8.1%	-8.1%	10.7%	13.9%	8.49µM*
NC(=O)C1=CN(Cc2ccc(Cl)cc2)CCC1C(F)(F)F (stereo unspecified)	-2.1%	/	/	-5.6%	-5.9%	1.4%
CC(C)CC(=O)Nc1ccc(C(=O)Nc2cccc(O)c2)cc1	?	/	-3.9%	29.8%	?	16.9µM*
CCOc1ccc(N2C(=O)C3ON(C)C(c4ccc([N+](=O)[O-])cc4)C3C2=O)cc1 (stereo unspecified)	-1.8%	/	/	-0.9%	-3.8%	3.5%
Cc1ccc(SCc2noc(-c3c(C)noc3C)n2)cc1	0.5%	/	/	-1.7%	-4.0%	-4.9%
COc1ccc(C(=O)Nc2ccc3c(c2)nc(CCNC(C)=O)n3C)cc1	18.4µM*	?	0.1%	2.82µM*	?	12µM*
Cc1ccc(NCc2nnc(SCC(=O)Nc3ncc(C)s3)n2Cc2ccco2)c(C)c1	0.6%	-15.5%	11.2%	0.5%	4.5%	-1.2%
SMILES	ELG1 genotoxic	SMN2 splice enh	KinaseGlo FLuc	NPC1 promoter act	Rab9 prom act	FLuc modulator
O=C(O)c1ccc(Nc2cnc3ccccc3n2)cc1	?	229.2%	-14.9%	?	2.82µM*	13.5µM*
O=C(CN1C(=O)/C(=C\C=C\c2ccccc2)SC1=S)Nc1ccc(F)cc1	3.9%	4.47µM*	-1.9%	0.1%	1.3%	-5.8%
O=C(NCCOc1ccccc1Cl)c1cc(F)c(F)cc1Cl	?	/	/	2.82µM*	2.24µM*	5.36µM*
Cc1ccc(S(=O)(=O)N2CCCCC2)cc1NC(=O)c1cc(=O)[nH]c2ccccc12	0.6%	/	/	-5.9%	1.5%	5.5%
O=C(Nc1ncc(Cc2cccc(Cl)c2Cl)s1)C1CCCO1 (stereo unspecified)	16.4µM*	15.8µM*	-3.1%	?	3.55µM*	10.7µM*
O=C(OCc1csc(-c2ccccc2)n1)C1=NN(c2ccccc2)C(=O)CC1	8.7%	/	/	12.0%	13.8%	?
CCc1ccc(Nc2nnc(SCC(=O)NC(=O)CN3CCCC3=O)s2)cc1	7.5%	/	/	-0.3%	3.0%	3.01µM*
CN1C(=O)C(CC(=O)O)S/C1=N\N=C\c1ccc(O)cc1O (stereo unspecified)	0.2%	/	/	-14.0%	2.8%	15.1µM*
CC(=O)OCC(=O)[C@@]12OC(C)(C)OC1CC1C3CC(F)C4=CC(=O)C=C[C@@]4(C)[C@@]3(F)C(O)C[C@]12C (stereo partly specified)	/	-5.3%	-4.5%	/	/	/
COC(=O)C1CCN(CC(=O)Nc2ccc3c(c2)OCCO3)CC1	0.9%	/	/	/	/	/
COc1ccc(/C=N/N=C2/SCC(=O)N2Cc2ccccc2)cc1	?	/	/	3.55µM*	1.26µM*	4.78µM*
Cc1cc(N(C)/N=C/c2ccccc2)nc(-c2ccccc2O)n1	-8.0%	/	-1.0%	-1.4%	-1.2%	-15.4%
CCN1CCN(c2ccc(N=Cc3ccccc3O)cc2)CC1	-1.4%	-1.0%	-2.2%	1.7%	0.8%	21.3µM*
CC(=O)NC(CCCNC(=S)NC1CCCCC1)C(=O)O (stereo unspecified)	-2.5%	-5.3%	0.0%	-6.2%	-1.1%	-0.7%
Cc1cccc(OCC(=O)Nc2cccc(C(=O)Nc3ccccc3C(=O)O)c2)c1	-1.6%	17.6%	-1.1%	0.7%	-1.5%	?
NNC(=O)c1ccc2nc(-c3ccc(Br)cc3)cn2c1	?	11.2µM*	-1.5%	0.398µM*	0.501µM*	9.53µM*
Cc1ccc(CCNC(=O)C2CC(c3ccccc3[N+](=O)[O-])=NO2)cc1 (stereo unspecified)	-0.9%	-6.2%	0.3%	-2.4%	-4.3%	-1.4%
Cc1ccn2cc(C34CC5CC(CC(C5)C3)C4)nc2c1	-3.0%	13.4%	0.6%	-1.4%	-0.2%	6.75µM*
COCCN1CCN(C(=O)c2ccc3oc(CCCc4ccccc4)nc3c2)CC1	-1.3%	/	/	?	?	0.0%
C=CCc1ccc(OC(=O)c2ccccc2)c(OC)c1	1.5%	-5.4%	-0.1%	-3.9%	-1.7%	6.75µM*
